# From PubChem BioAssay
# DAX1 inh-1 = NR0B1 (DAX1) inhibition. HEK293 Gal4-DAX1 luciferase reporter, luminescence. inhibition, % at 6.75 µM. AID 504766. actives 0.99% (n = 340,000). P51843;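 active = inhibition above the mean over all tested compounds plus 3 SD, cut at about 4.2% in these data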;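 note: 0% = DAX1-transfected cells with DMSO and 100% = empty-vector control cells with DMSO; inhibition shows as a rise in luminescence from relieved DAX1 repression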
# Target sequence (P51843 207-470 limits assumed): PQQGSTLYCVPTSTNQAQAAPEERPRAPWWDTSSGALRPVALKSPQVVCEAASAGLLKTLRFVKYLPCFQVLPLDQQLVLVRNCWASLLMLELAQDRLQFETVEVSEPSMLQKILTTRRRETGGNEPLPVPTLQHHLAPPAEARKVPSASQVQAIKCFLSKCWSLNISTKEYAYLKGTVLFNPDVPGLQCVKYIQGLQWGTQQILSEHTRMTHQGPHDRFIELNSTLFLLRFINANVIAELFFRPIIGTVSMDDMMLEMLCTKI
# DAX1 inh-2 = DAX1 (NR0B1) inhibition, primary screen | HEK293T StAR-luciferase reporter, SF-1/DAX-1 repression relief | inhibition, % at 6.8 µM | actives 1.1% (n = 370,000) | AID 652010;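 active = inhibition above the mean over all tested compounds plus 3 SD, cut at about 3.6% in these data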;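 note: 0% = DAX-1 cells with DMSO and 100% = cells lacking DAX-1 with DMSO; higher inhibition means more luminescence from relief of DAX-1 repression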
# hgDAF12 agonist = hgDAF-12 agonism, primary luciferase screen; HEK293 GAL4-hgDAF12 UAS-luciferase reporter, agonist luminescence; normalized to butyrate control; actives 1.8% (n = 370,000); activation, % at 6.8 µM;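 active = activation above a cutoff set at the mean of all screened compounds plus 3 SD, cut at about 10% in these data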;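 note: 0% = DMSO wells and 100% = sodium butyrate wells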
# ssDAF12 agonist = S. stercoralis DAF-12 activation, primary screen | activation, % at 6.8 µM | actives 1% (n = 370,000) | AID 652126 | HEK293 ssDAF-12/GRIP1 lit1-tk-luc reporter, luminescence; % of 3 µM dafachronic acid response;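 active = activation above the mean over all tested compounds plus 3 SD, cut at about 0.9% in these data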;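 note: 0% = DMSO-only wells and 100% = 3 µM delta7-dafachronic acid wells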
# hcDAF-12 act = activates DAF-12 receptor from parasite H. contortus; HEK293 hcDAF-12 lit1-tk-luc reporter, luminescence; 0% DMSO, 100% Δ7-dafachronic acid; activation, % at 6.8 µM; actives 1.4% (n = 370,000); AID 652067;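 active = activation above the mean of all tested compounds plus 3 SD, cut at about 5.5% in these data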;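 note: 100% = response to 3 µM Δ7-dafachronic acid high control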
# Numbers without * were called inactive; nt = not tested or not shown. A selection: hits, their analogues and other compounds. The true share with any hit is near 4.1%.
SMILES,DAX1 inh-1,DAX1 inh-2,hgDAF12 agonist,ssDAF12 agonist,hcDAF-12 act
CC(=O)NCCc1ccc(C(=O)COC(=O)c2cc(C)oc2C)cc1,0,-1,0,-1,1
COc1cccc(COc2ccc3ccc(=O)oc3c2)c1,2,1,10,1.0*,0
Cc1ccc(S(=O)(=O)Nc2nc3ccccc3s2)cc1,0,0,2,0,3
CCNC(=O)OCCN1C(=O)CCC12CCC(c1ccc(Cl)cc1)CC2 (centres undefined),nt,-1,-3,-1,-2
CCOc1ccc(C(=O)N2CCCC2)cc1,-1,0,1,-1,0
CCOc1ccc(Nc2nc(-c3cccnc3)cs2)cc1,6.2*,1,8,0,4
CCOC(=O)C1(CC2CCCCO2)CCN(Cc2nc3ccccc3nc2C)CC1 (centres undefined),nt,-1,0,-1,4
COc1cc(NC(=O)c2cc3sccc3n2C)cc(OC)c1,2,2,10,0,6.0*
C=CCn1c(SCCN2CCCCC2)nc2c1c(=O)[nH]c(=O)n2C,0,1,-2,-1,-2
Cc1ccc(N=CNc2ccc(C)cc2C)c(C)c1,nt,0,-1,1.8*,0
O=C(Cc1cn(Cc2ccccc2)c2ccccc12)Nc1ccc(Nc2cccnc2)cc1,nt,0,0,-1,0
CC(=O)c1cccc(NC(=O)Nc2ccc3c(c2)CCC3)c1,0,1,4,0,-1
CCc1c(C(=O)NNC(=S)Nc2ccc(S(=O)(=O)Nc3ncccn3)cc2)csc1C,0,4.0*,0,-1,-1
O=C1C[C@@H]2CCN3C(=O)CCC[C@@H]([C@H]23)[C@@H]1Cc1ccccc1,-1,3.9*,-1,-1,-1
NC(=O)COc1ccccc1,1,0,1,1.2*,1
O=C(Nc1c(C(=O)O)[nH]c2ccccc12)NC1CCCCC1,1,-1,6,1.2*,3
O=C(CC1CCCC1)N[C@H](C(=O)N1CCC[C@H]1C(=O)NCc1ccccc1)c1ccccc1,nt,-1,-3,-1,0
COc1ccc(NC(=O)C23CC4CC(CC(Cl)(C4)C2)C3)cc1S(=O)(=O)N1CCOCC1,1,0,0,-1,-1
O=C(Nc1ccc(Cl)cc1)c1ccc2ncsc2c1,1,1,7,-1,1
Cc1ccc(CSc2nnc(-c3ccc(NS(=O)(=O)c4ccccc4)cc3)o2)cc1,0,0,-1,1.7*,-4
COc1ccccc1-c1nc(-c2ccc(Br)cc2)no1,2,1,9,1.5*,5.8*
O=C(NNC(=S)NC(=O)c1sc2ccccc2c1Cl)c1ccc(Cl)cc1,1,1,3,1.2*,5
O=C(O)CCc1c(C(=O)O)[nH]c2ccccc12,-1,0,-2,-1,0
O=C(NCC1CCN(C(=O)C(=O)c2cccs2)CC1)c1ccncc1,nt,0,0,-1,1
C[C@H](O)[C@@H]1C(=O)N2CCc3c([nH]c4ccccc34)[C@@H]2C[C@@H]1N(C)C(=O)OCc1ccccc1,nt,-1,7,-1,0
SMILES,DAX1 inh-1,DAX1 inh-2,hgDAF12 agonist,ssDAF12 agonist,hcDAF-12 act
CN1CCN(S(=O)(=O)c2cccc(C(=O)Nc3sc4c(c3-c3nc5ccccc5[nH]3)CCCC4)c2)CC1,-1,0,6,0,6.1*
O=C1c2ccccc2NC(c2ccco2)N1O (centres undefined),4.4*,0,0,-1,0
O=C(O)/C=C/C(=O)Nc1ccc(N2CCOCC2)nc1N1CCOCC1,0,-1,4,0,0
COc1ccc(C(=O)CC(=O)c2ccc(OC)cc2)cc1,2,0,1,-1,-1
O=C(Nc1cccc([N+](=O)[O-])c1)c1ccc(-c2ccccc2)cc1,-1,0,1,-2,-2
Cc1cccc(C)c1N1CCN(CCn2c(=S)[nH]c3ccccc3c2=O)CC1,4.2*,0,-1,-1,-1
NS(=O)(=O)c1ccc(CNC(=S)NC2CCCC2)cc1,4.5*,0,-2,-2,-2
Cc1ccsc1C(=O)OCc1nnc(-c2ccccc2)o1,2,4.0*,2,-1,1
CC(C)N1CCC(N2CCN(C3CCCCCC3)CC2CCO)CC1 (centres undefined),1,0,0,-2,1
Cc1ccc(Cn2cc(CN3CC(N4CCN(CCO)CC4)CS3(=O)=O)nn2)cc1 (centres undefined),nt,4.2*,-2,-2,1
C=CCN=C1NC(c2cccc(F)c2)C(C(=O)OC)=C(C)N1Cc1ccccc1C(F)(F)F (centres undefined),nt,-1,-2,-1,-2
OC(C#CCCN1CCCCC1)(c1ccccc1)C1CCCCC1 (centres undefined),5.0*,0,-2,-1,1
CC(C)c1ccc(NCCC(=O)c2cccs2)cc1,4,0,7,-2,1
O=C(/C=C/c1ccc(F)cc1)NC(=S)NNC(=O)[C@H]1C[C@@H]1c1ccccc1,0,3.6*,6,0,0
COc1ccccc1Cc1c(-c2ccc(Cl)cc2)nc2c(C)cc(Br)cn12,nt,-3,3,0,4
CCOC(=O)c1cnc(SCC(=O)c2ccc(C)cc2)nc1N,-1,0,3,-1,-1
O=C(C(=O)N1CCN(C(=O)c2ccco2)CC1)c1cc2ccccc2o1,nt,0,-1,-1,0
O=C(CSc1nnc(NC2CCCCC2)s1)N1CCOCC1,1,4.1*,5,-1,3
CC1Cc2[nH]c(=S)[nH]c(=O)c2C(c2ccc(F)cc2)O1 (centres undefined),nt,1,2,-1,0
O=C(CCCc1ccccc1)c1ccccc1,4.9*,2,6,-1,5.6*
CCN1CCN(C(=O)c2cc(COc3ccc(C(C)=O)cc3OC)on2)CC1,2,1,12*,0,5
Cc1[nH]c2ccccc2c1C1(O)C(=O)N(C(C)C)c2ccccc21 (centres undefined),1,0,2,0,5.8*
Cc1ccccc1C(=O)NC1CCCCN(Cc2cccc(Cl)c2)C1=O (centres undefined),nt,-1,2,1.0*,-3
O=C(Nc1nc2ccc([N+](=O)[O-])cc2s1)c1c(F)cccc1F,0,0,-1,-1,-1
CC(C)NC(=O)C1(C)CCN1C(=O)c1cccn1C (centres undefined),nt,1,2,-1,1
